In PubChem BioAssay AID1835 (Johns Hopkins Ion Channel Center, 2009) one finds activity increase over dofetilide control, less the hit threshold data, which are given here for 54 compounds.

The whole screen tested about 2,400 compounds, of which about 750 (31%) were called active. The list shows a part of the results. Values without a mark were called inactive.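 How the source made its calls: active means median signal gain over dofetilide-blocked control wells reaching their mean plus 3 SD, so readout 1 at least 0; inactive means the rest.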

This experiment deals with Voltage-gated inwardly rectifying potassium channel KCNH2 (Homo sapiens) (UniProt Q12809). Description: hERG protection against dofetilide inhibition, confirmation, cell-based, thallium flux, duplicate retest, dofetilide IC70 (AID 1835). The conditions noted are these: hERG cell line, FluxOR thallium flux, dofetilide-blocked; at 10 µM; active compounds read high.
Chain of Voltage-gated inwardly rectifying potassium channel KCNH2 (Homo sapiens) (Q12809 whole entry, looked up): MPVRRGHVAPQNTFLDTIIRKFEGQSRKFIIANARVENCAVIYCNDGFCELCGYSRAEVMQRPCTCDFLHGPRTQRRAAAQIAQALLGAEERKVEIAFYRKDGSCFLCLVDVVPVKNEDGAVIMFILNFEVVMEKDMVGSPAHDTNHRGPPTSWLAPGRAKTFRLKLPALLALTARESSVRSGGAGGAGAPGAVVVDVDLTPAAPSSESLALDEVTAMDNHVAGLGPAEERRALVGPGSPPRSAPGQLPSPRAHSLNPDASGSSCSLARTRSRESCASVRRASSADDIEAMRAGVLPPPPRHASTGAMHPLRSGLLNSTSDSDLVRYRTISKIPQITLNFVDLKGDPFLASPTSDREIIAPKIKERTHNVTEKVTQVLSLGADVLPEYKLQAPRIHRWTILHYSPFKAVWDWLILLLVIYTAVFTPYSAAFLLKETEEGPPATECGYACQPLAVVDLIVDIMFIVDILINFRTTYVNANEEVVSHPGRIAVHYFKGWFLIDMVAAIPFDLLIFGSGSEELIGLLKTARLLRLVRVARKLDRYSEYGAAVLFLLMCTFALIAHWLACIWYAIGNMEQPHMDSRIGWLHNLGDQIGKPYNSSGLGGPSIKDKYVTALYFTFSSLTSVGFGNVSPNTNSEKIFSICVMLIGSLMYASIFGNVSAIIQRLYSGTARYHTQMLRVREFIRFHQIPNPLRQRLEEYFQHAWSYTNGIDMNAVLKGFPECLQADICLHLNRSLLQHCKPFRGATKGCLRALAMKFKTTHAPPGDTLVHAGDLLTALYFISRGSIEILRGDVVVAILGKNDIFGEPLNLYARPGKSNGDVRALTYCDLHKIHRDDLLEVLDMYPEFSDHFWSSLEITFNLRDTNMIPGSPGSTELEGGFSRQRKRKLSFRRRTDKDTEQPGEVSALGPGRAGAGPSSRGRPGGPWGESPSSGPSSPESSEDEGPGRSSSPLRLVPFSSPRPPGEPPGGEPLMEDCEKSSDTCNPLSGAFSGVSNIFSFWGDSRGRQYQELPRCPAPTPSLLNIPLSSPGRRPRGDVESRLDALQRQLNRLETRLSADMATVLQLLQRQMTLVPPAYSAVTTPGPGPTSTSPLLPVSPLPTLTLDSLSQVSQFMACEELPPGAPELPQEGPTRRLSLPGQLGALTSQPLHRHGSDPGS
As for `Cc1ccc2[nH]c3c(c2c1)CNCC3`, the activity increase over dofetilide control, less the hit threshold is -15%.
On to `COC(=O)c1cc2sc(Cl)cc2n1CC(=O)NCC1CCCO1` (centres undefined), for which the activity increase over dofetilide control, less the hit threshold was -8%.
The figure for `CCc1ccc(NC(=S)Nc2cccc(OC)c2)cc1` is -26%; for `Cc1ccc(NC(=S)NC(=O)c2ccc(-c3ccccc3)cc2)cc1` it is -2%.
Then `Cc1ccc(Nc2nc(-c3cccs3)cs2)nc1`, with 1% (active).
Then `CC(/C=C1\SC(=S)N(NS(=O)(=O)c2ccccc2)C1=O)=C\c1ccccc1`, with 15% (active).
For the compound `CCCNC(=O)N(C)c1nncnc1C(=O)NC`, the activity increase over dofetilide control, less the hit threshold was -7%.
The figure for `O=c1c2cc(Br)ccc2nc(-c2ccc([N+](=O)[O-])cc2)n1O` is 47% (active); for `Cc1nnc(N2C(=O)C(=O)/C(=C(\O)c3ccc4c(c3)CC(C)O4)C2c2ccccc2)s1` (centres undefined) it is -7%; for `O=C(NC(=S)NCCC1=CCCCC1)c1ccco1` it is 50% (active).
The figure for `CC(C)(C)c1cc(-c2n[nH]c(=S)n2-c2ccccc2F)n[nH]1` is 7% (active); for `O=c1c2ccccc2[nH]c(=S)n1C1CCCCC1` it is 2% (active).
The figure for `Cc1cc(=O)[nH]c(=S)n1-c1ccccc1` is -14%.
On to `CCOC(=O)N1CCN(C(=O)COC(=O)c2cc(Cl)c(O)c(Cl)c2)CC1`, for which the activity increase over dofetilide control, less the hit threshold was 5% (active).
The figure for `CN(C)CCNc1ncnc2c1sc1nc(N3CCCC3)c3c(c12)CC(C)(C)OC3` is -10%; for `Nc1ccc(Cl)c(NC(=O)c2cccs2)c1` it is -11%.
Then `O=C(O)c1cccc(C(=O)Nc2cccc(NC(=O)C3CCCO3)c2)c1` (centres undefined), with -14%; and `COc1ccc(CCN2C(=O)CSC2=S)cc1OC`, with -16%.
Then `CC(C)OC(=O)c1c(NS(=O)(=O)c2ccccc2)sc2c1CCCC2`, with 37% (active); and `CCCOc1ccc(C(=O)NNC(=S)NC(=O)c2ccccc2)cc1`, with -36%; and `COc1ccc2c(C(=O)CN3CCN(c4ccccc4)CC3)c[nH]c2c1`, with -10%.
On to `CCOC(=O)c1c(-c2ccc(C)o2)csc1NC(=S)NC(=O)N(C)C`, for which the activity increase over dofetilide control, less the hit threshold is 21% (active).
Then `CC(C)(C)c1cc(C(=O)NNC(=O)c2ccc(Cl)cc2)no1`, with 29% (active).
Regarding `O=C(COc1ccc2ccccc2c1)NNC(=O)C(=O)Nc1ccccc1`, the activity increase over dofetilide control, less the hit threshold is 55% (active).
Then `COc1ccc(N2CCN(CC(O)COc3ccc(F)cc3)CC2)cc1` (centres undefined), with -8%.
The figure for `CC(=O)N1c2ccc(N=Cc3cc(Br)cc(Br)c3O)cc2CC1C` (centres undefined) is -5%; for `CCOC(=O)c1cccc(C(=O)Nc2nc3ccc(OC)cc3s2)n1` it is -14%; for `CCOC(=O)C1=NN(C(=O)c2ccc(OC)cc2)C(O)(c2ccc(Cl)cc2)C1` (centres undefined) it is 81% (active).
Then `Fc1ccc(NC(=S)Nc2nccs2)cc1`, with 0%; and `CC(=O)c1c(NC(=O)c2ccccc2)[nH]c(-c2ccccc2)nc1=S`, with 24% (active).
`Cc1cc(SC#N)cc(C)c1NC(=O)CCl`: the activity increase over dofetilide control, less the hit threshold was -1%.
For `Cc1ccc(/C=C(\NC(=O)c2ccccc2)C(=O)N2CCCCC2)cc1`, the activity increase over dofetilide control, less the hit threshold was -26%.
Then `CC1(C)Cc2c(sc(NC(=O)C(=O)N3CCCC3)c2C#N)CO1`, with -2%; and `CCOC(=O)Cc1csc(NC(=S)NC(=O)C(C)(C)C)n1`, with 2% (active); and `COC(=O)CNc1nc(Cl)nc(Nc2ccc(C)cc2)n1`, with -7%.
Regarding `Cc1cc(C(=O)CCC(=O)NC(C)c2ccc(S(N)(=O)=O)cc2)c(C)s1` (centres undefined), the activity increase over dofetilide control, less the hit threshold is -15%.
The figure for `CC(=O)c1c(C)c2c(n1CCN(C)C)CCCC2` is 2% (active); for `CCC(=O)N1CCCc2ccccc21` it is -8%; for `CCC(=O)Nc1ccc(N2CCOCC2)c(S(=O)(=O)Nc2ccc(OC)cc2)c1` it is -26%.
Take `COc1ccc(NC(=O)C(=O)NNC(=O)C(C)Oc2ccc(Cl)cc2Cl)cc1` (centres undefined): the activity increase over dofetilide control, less the hit threshold was 59% (active).
With `CC(C)Cn1c(=S)[nH]c2cc(Cl)ccc21`, the activity increase over dofetilide control, less the hit threshold was 5% (active).
The figure for `CCOC(=O)N1CCN(C(=O)c2ccc(Cl)c(S(=O)(=O)Nc3ccccc3)c2)CC1` is 5% (active); for `Cc1cc(C)c(NC(=O)C2CC3CCC2C3)c(C)c1` (centres undefined) it is -5%; for `O=c1[nH]n2c(=O)c3c([nH]c2c1N=Nc1ccccc1)CCC3` it is -14%.
With `CCc1ccc(NC(=O)C(=O)NNC(=O)c2ccc(OC)cc2)cc1`, the activity increase over dofetilide control, less the hit threshold was 87% (active).
As to `Cc1ccccc1C(=O)Nc1nc(=S)ss1`, the activity increase over dofetilide control, less the hit threshold is 39% (active).
The figure for `O=C(NCc1ccc(Cl)cc1)C1CCN(S(=O)(=O)c2cccc3nonc23)CC1` is -5%; for `CCOC(=O)C1=C(Cn2cnc3ccccc32)NC(=O)NC1c1cc(C)ccc1C` (centres undefined) it is -10%; for `CCCNc1c(NS(=O)(=O)c2cccc(C#N)c2)c(=O)oc2ccccc12` it is -6%.
For the compound `N#C/C(=N/Nc1ccc([N+](=O)[O-])cc1)C(=N)N1CCCCC1`, the activity increase over dofetilide control, less the hit threshold was -20%.
Then `CCn1cc(CCC(=O)NCc2cccc(OC)c2OC)c2ccccc21`, with -12%; and `Cc1ccc2[nH]c(=O)c(C(c3nnnn3C3CCCC3)N3CCCc4ccccc43)cc2c1` (centres undefined), with -4%.
Then `Cc1nc(NCc2cccnc2)c2c3c(sc2n1)CC(C)CC3` (centres undefined), with 55% (active).
For the compound `O=c1c2ccccc2nc(-c2ccccc2)n1O`, the activity increase over dofetilide control, less the hit threshold was -7%.
